# Records with an inconclusive call do not appear. The source made the active and inactive calls. The call rests on the fitted dose curve; in most records, active means well fitted inhibition curve with a large enough effect; inconclusive means small, poorly fitted or top-dose-only effect; inactive means flat fitted curve, though single readings scatter.
# Test system: KB-3-1
# Assay: Cytotoxic Profiling of Annotated Libraries Using Quantitative High-Throughput Screening (AID 1296008); further: nearly all actives have a fitted effect of over 60% in size
# Settings: Five cell lines viability, CellTiter-Glo ATP luminescence, 48-72 h; max response: active compounds read low
# Summary of the method: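 Compounds were pin-transferred onto cells and incubated 48 or 72 hr at 37 degree Celsius, 95% humidity. CellTiter-Glo was added, plates sat 10 min at room temperature, then ATP-coupled luminescence was imaged as the viability read-out.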
# On the % scale 0 is the no-effect control and ±100 the full control effect; potency means the concentration at half of the fitted maximal effect.
SMILES,max response,outcome,Potency
O=C(NCCCc1ccccc1)C1CCC(CNS(=O)(=O)c2cccc3nsnc23)CC1 (stereo not given),-11.8% (inactive),–,–
C/C=C(/C=C(C)/C=C/C=C/C=C(\C)C(=O)C12OC1C(O)(CCO)NC2=O)C(=O)OC (stereo not given),–,inactive,–
COc1ccc(C2(N(C)C(=O)c3ccc(NC(=O)c4ccco4)cc3)CCOCC2)cc1,-3.65% (inactive),–,–
Cn1cc(-c2ccc(F)c(C(F)(F)F)c2)nc1C1CCN(c2ncnc3[nH]ncc23)CC1,0.816% (inactive),–,–
CN(C)CCOc1cc(NS(=O)(=O)c2c(Cl)cc(C(F)(F)F)cc2Cl)ccc1Cl,-11% (inactive),–,–
COc1cc(O)cc(/C=C/c2cccc(O)c2)c1,–,inactive,–
O=C(NCCCn1ccnc1)c1cc(-c2ccco2)on1,-0.296% (inactive),–,–
CCC/C=C\C=C/CCc1cc(O)c([C@@H]2O[C@H](CO)[C@@H](O)[C@H](O)[C@H]2O)c(O)c1C(=O)OC,-7.75% (inactive),–,–
CC[C@H](C)/C=C(C)/C=C/C1=CC2=C(Cl)C(=O)[C@](C)(O)[C@H](OC(C)=O)[C@H]2CO1,-1.44% (inactive),–,–
O=C(Nc1ccccc1Cl)c1cnc2ccc(C3CCNCC3)cn12,2.96% (inactive),–,–
CC(C)(C)Sc1c(CC(C)(C)C(=O)O)n(Cc2ccc(Cl)cc2)c2ccc(OCc3ccc4ccccc4n3)cc12,–,inactive,–
COc1cc(NC(=O)c2cc(C3CC3)on2)c(OC)cc1Cl,7.13% (inactive),–,–
CCOC(=O)CCNc1cc(N2CCc3ccccc3CC2)nc(-c2cccnc2)n1,–,inactive,–
CCOC(=O)C1=Cc2ccc(C(F)(F)C(F)(F)F)cc2N=C(N)C1,-20.4% (inactive),–,–
O=S(=O)(Cc1ccccc1)Nc1ccc(-c2ccc3c(cnn3-c3ccc(F)cc3)c2)c(C(F)(F)F)c1,-15.9% (inactive),–,–
O=C(Nc1ccc(N2C(=O)[C@@H]3[C@H](C2=O)[C@@H]2C=C[C@H]3C2)c(Cl)c1)c1ccccn1,-24.5% (inactive),–,–
COc1ccncc1C(=O)NC(=O)Nc1ccc(-c2ccccc2)c(C(F)(F)F)c1,-11.2% (inactive),–,–
CNCCC(c1cccs1)c1ccc(O)c2ccccc12 (stereo not given),6.48% (inactive),–,–
CC1(C)CC[C@]2(C(=O)O)CC[C@]3(C)C(=CCC4[C@@]5(C)C[C@@H](O)[C@H](O)C(CO)(CO)C5CC[C@]43C)C2[C@@H]1O (stereo not given in full),–,–,10 µM (active)
CC(C)Oc1ccc(-c2cnc3c(-c4ccnc5ccccc45)cnn3c2)cc1,-13.7% (inactive),–,–
CN(C)N(C)C(=O)[C@@]1(Cc2ccccc2)CCCN(C(=O)[C@@H](Cc2c[nH]c3ccccc23)NC(=O)C(C)(C)N)C1,4.19% (inactive),–,–
C=C(CCC1C(C)(O)CCC2C(C)(C)C(O)CCC12C)C(O)CO (stereo not given),-9.88% (inactive),–,–
COc1cccc(N2CCN(C3=Nc4c(F)cccc4[C@H](CC(=O)O)N3c3cc(C(F)(F)F)ccc3OC)CC2)c1,-13.7% (inactive),–,–
COc1ccccc1N1CCN(CC(C(=O)NC(C)(C)C)c2ccccc2)CC1 (stereo not given),7.33% (inactive),–,–
COc1ccc(CCc2nc3cc(-c4c(C)noc4C)ccc3n2CC(C)N2CCOCC2)cc1Cl (stereo not given),0.0649% (inactive),–,–
Fc1ccc(CN2CCC(Nc3ccc(C(F)(F)F)nn3)CC2)cc1F,-12.1% (inactive),–,–
COc1c(F)cccc1C(=O)N1C[C@@H](C)CC[C@H]1CNc1ccc(Br)cn1,-16% (inactive),–,–
C/C=C/C=C/C=C/C(=O)O[C@@H]1C=C(CO)C(O)(C(=O)OC)[C@@]2(C)CCCC(C)(C)C12 (stereo not given in full),-3.74% (inactive),–,–
COc1cc2c(cc1OCCCN1CCCC1)N=C(N)C21CCC1,0.253% (inactive),–,–
CC(C)c1c(O)ccc2c1CC[C@H]1C(C)(C)CCC[C@]21C,7.3% (inactive),–,–

# Reference: PubChem BioAssay (NCATS)
